Results on 39 molecules are retold here after PubChem BioAssay (NCI).

Compounds without any hit were thinned out: in the full panel of roughly 83,000, 20% have a hit.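 Single-concentration screen, 48 h exposure, 96-well plates. Endpoint: percent growth. Below 10 = active.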 A number with no mark means an inactive call. The source made the active and inactive calls.

In one assay the test system is UACC-62 melanoma. Nature of the assay: NCI-60 one-dose screen, 48 h (100 = growth as untreated, 0 = no growth, -100 = all killed). The conditions noted are these: 10 µM unless noted.
For `Nc1cc2nc3ccccc3sc-2cc1=O`, the growth is 17.2%.
As for `Cc1noc(C)c1-c1cc(O)cc(C(O)c2ccccc2)c1` (stereo not drawn), the growth was 31.6%.
For the molecule `CCCCCC(=O)N(CCCC)CCCC`, the growth is 94.2%.
Turning to `COc1ccc(/C=N\NC(=O)c2ccncc2)cc1O`, the growth was 99.8%.
As to `O=C(Cn1cc(CN2C(=O)c3ccccc3S2(=O)=O)nn1)Nc1ccc([N+](=O)[O-])cc1Cl`, the growth was 81.8%.
Still for that read-out and setting: for `Oc1ccc(Nc2nccc(-c3ccc4ccccc4c3)n2)cc1` the value was 39.4%.
The same measure, in the same setting: for `O=C1C=CC(=O)c2c1nc1n2CCCC1` the value was 71.4%; for `Cc1cc(Nc2nc(N3CCOCC3)nc3ccccc23)n[nH]1`, 45.7%; for `Cc1ccc(C2CC3c4ccccc4C2C2CCCCN32)cc1` (stereo not drawn), 99.3%.
Consider `Cc1csc2ccc(Cl)cc12`, for which the growth was 96.2%.
As for `O=S(=O)(Nc1ccc(F)c(Cl)c1)c1ccc(-c2cnc(C3CC3)o2)cc1`, the growth was 28.3%.
Consider `CC#Cc1nc2ccccc2c(=O)[nH]1`, for which the growth is 50.1%.
Same read-out and setting: for `C[C@H](CCC(=O)O)[C@H]1CC[C@H]2[C@@H]3CC[C@@H]4/C(=C\c5ccco5)C(=O)/C(=C\c5ccco5)C[C@]4(C)[C@H]3CC[C@]12C` the value was 17.2%.
With `Cc1cc(Nc2nc(-c3cccnc3)nc3ccccc23)n[nH]1`, the growth was 49.3%.
`COc1cc(OC)c(/C=C/c2cc[n+](C)c3ccccc23)c(OC)c1`: the growth is 12.7%.
Take `CCCCCCCCCCCCCCCC[N+]1(CC)CCCC1`: the growth was -78.3% (active).
On to `CC(=O)OCC(=O)C1CCC=CC1OC(C)=O` (stereo not drawn), for which the growth is 95.4%.
Consider `COC1C/C(=N\O)C2OC(c3ccccc3)OCC2O1` (stereo not drawn), for which the growth is 96.5%.
Same read-out and setting: for `CC[C@H](Nc1nc(N)nc(C)c1C#N)c1nc2cccc(NCc3ccc(C(=O)NO)cc3)c2c(=O)n1-c1ccccc1` the value was -28.6% (active).
On the same count and under the same terms, in the case of `Cc1nn(-c2ccccc2)c2nc(C)n(-c3ccc(Br)cc3)c(=O)c12` it was 38.7%.
Turning to `Cc1ccc2c(NCCCN(C)C)c3c(C)nn(C)c3nc2c1`, the growth was 58.8%.
With `NC(CC(=O)O)C(=O)OCc1ccccc1` (stereo not drawn), the growth is 94.5%.
As to `NCCN1CCN(c2nccc(-c3ccc4ccccc4c3)n2)CC1`, the growth is -65.3% (active).
Take `Nc1ccc(Nc2nccc(-c3ccc4ccccc4c3)n2)cc1`: the growth is 32.2%.
As to `CCCNc1nc(SC)nc(-c2cccc(N)c2)c1C#N`, the growth is 89.4%.
The same measure, in the same setting: for `CN(C)CCOc1ccc(-c2nc3ccc(-c4nc5ccc(N6CCN(C)CC6)cc5[nH]4)cc3[nH]2)cc1` the value was 2.8% (active); for `CCCCCCCCCCCCN1CCCC(C)C1` (stereo not drawn), 108%.
Consider `COc1ccc(-c2nc(Nc3cc(C)[nH]n3)c3ccccc3n2)cc1`, for which the growth is 52.9%.
On to `CN[C@@]12CC3(C=CC(=O)C=C3)O[C@]1(Cc1ccc(OC)cc1)N(C)C(=O)N2`, for which the growth is 54.7%.
For the molecule `COc1cc2cc(COc3nccc(-c4ccc(Cl)cc4)n3)c(=O)[nH]c2cc1OC`, the growth was 92.3%.
In the case of `Cc1ccc(S(=O)(=O)N(CCc2ccc(Cl)cc2)S(=O)(=O)c2ccc(C)cc2)cc1`, the growth is 78.1%.
Consider `CC[C@H](Nc1cc(C)nc(N)n1)c1nc2cccc(NCc3ccc(C(=O)NO)cc3)c2c(=O)n1-c1ccccc1`, for which the growth was 9.65% (active).
Consider `CN1CCCCC1CCN1c2ccccc2Sc2ccc(Br)cc21` (stereo not drawn), for which the growth was 76.8%.
For `O=C1Nc2ccc(Br)cc2C12CC(c1ccccc1)=NN2` (stereo not drawn), the growth is 48.2%.
As for `O=C(N/N=C/c1ccc(O)cc1O)c1cccnc1`, the growth is 34.2%.
As to `O=C(Nc1ccc(F)cc1)Nc1ccc(CCO)cc1`, the growth was 107%.
Consider `C[C@@H]1CC[C@@H]2[C@@H]1[C@H](OC(=O)/C=C/c1ccccc1)[C@]1(C3CCCCC3)C[C@@H](OC(=O)CO)[C@@]2(C)O1`, for which the growth is 73.3%.
On to `O=C1Nc2ccccc2/C1=C/C(=N/c1nnc(-c2ccccc2)s1)c1ccccc1`, for which the growth was 71.5%.
On to `CCCCCCCCOC(=O)CC[C@@H](C)[C@H]1CC[C@H]2[C@@H]3[C@H](OC(=O)CCN)C[C@@H]4C[C@H](OC(=O)CCN)CC[C@]4(C)[C@H]3C[C@H](OC(=O)CCN)[C@]12C`, for which the growth is 104%.

The test system of the next assay is LOX IMVI melanoma. The assay is described as above. The note with it: 10 µM unless noted.
On to `Nc1cc2nc3ccccc3sc-2cc1=O`, for which the growth was 11%.
Turning to `Cc1noc(C)c1-c1cc(O)cc(C(O)c2ccccc2)c1` (stereo not drawn), the growth is 27.3%.
Turning to `CCCCCC(=O)N(CCCC)CCCC`, the growth was 110%.
As for `COc1ccc(/C=N\NC(=O)c2ccncc2)cc1O`, the growth is 97.2%.
For the molecule `O=C(Cn1cc(CN2C(=O)c3ccccc3S2(=O)=O)nn1)Nc1ccc([N+](=O)[O-])cc1Cl`, the growth is 92.1%.
On to `Oc1ccc(Nc2nccc(-c3ccc4ccccc4c3)n2)cc1`, for which the growth is 27.1%.
On the same count and under the same terms, in the case of `O=C1C=CC(=O)c2c1nc1n2CCCC1` it was 48.8%; in that of `Cc1cc(Nc2nc(N3CCOCC3)nc3ccccc23)n[nH]1`, 63.3%.
As for `Cc1ccc(C2CC3c4ccccc4C2C2CCCCN32)cc1` (stereo not drawn), the growth is 84.4%.
As to `Cc1csc2ccc(Cl)cc12`, the growth is 103%.
As for `O=S(=O)(Nc1ccc(F)c(Cl)c1)c1ccc(-c2cnc(C3CC3)o2)cc1`, the growth is 42.8%.
Same read-out and setting: for `CC#Cc1nc2ccccc2c(=O)[nH]1` the value was -60.1% (active).
Turning to `C[C@H](CCC(=O)O)[C@H]1CC[C@H]2[C@@H]3CC[C@@H]4/C(=C\c5ccco5)C(=O)/C(=C\c5ccco5)C[C@]4(C)[C@H]3CC[C@]12C`, the growth is 31.6%.
Turning to `Cc1cc(Nc2nc(-c3cccnc3)nc3ccccc23)n[nH]1`, the growth is 20.1%.
Consider `COc1cc(OC)c(/C=C/c2cc[n+](C)c3ccccc23)c(OC)c1`, for which the growth is -74.2% (active).
Consider `CCCCCCCCCCCCCCCC[N+]1(CC)CCCC1`, for which the growth is -64.1% (active).
As to `CC(=O)OCC(=O)C1CCC=CC1OC(C)=O` (stereo not drawn), the growth is 96.1%.
For `COC1C/C(=N\O)C2OC(c3ccccc3)OCC2O1` (stereo not drawn), the growth was 101%.
Same read-out and setting: for `CC[C@H](Nc1nc(N)nc(C)c1C#N)c1nc2cccc(NCc3ccc(C(=O)NO)cc3)c2c(=O)n1-c1ccccc1` the value was -52.6% (active); for `Cc1nn(-c2ccccc2)c2nc(C)n(-c3ccc(Br)cc3)c(=O)c12`, 45.6%.
Take `Cc1ccc2c(NCCCN(C)C)c3c(C)nn(C)c3nc2c1`: the growth is 15.5%.
`NC(CC(=O)O)C(=O)OCc1ccccc1` (stereo not drawn): the growth is 107%.
Consider `NCCN1CCN(c2nccc(-c3ccc4ccccc4c3)n2)CC1`, for which the growth is -64.8% (active).
The same measure, in the same setting: for `Nc1ccc(Nc2nccc(-c3ccc4ccccc4c3)n2)cc1` the value was 38.1%.
Turning to `CCCNc1nc(SC)nc(-c2cccc(N)c2)c1C#N`, the growth was 94.1%.
Take `CN(C)CCOc1ccc(-c2nc3ccc(-c4nc5ccc(N6CCN(C)CC6)cc5[nH]4)cc3[nH]2)cc1`: the growth is 67.9%.
On to `CCCCCCCCCCCCN1CCCC(C)C1` (stereo not drawn), for which the growth is 56.4%.
Turning to `COc1ccc(-c2nc(Nc3cc(C)[nH]n3)c3ccccc3n2)cc1`, the growth was 13.7%.
Consider `CN[C@@]12CC3(C=CC(=O)C=C3)O[C@]1(Cc1ccc(OC)cc1)N(C)C(=O)N2`, for which the growth was 10.3%.
In the case of `COc1cc2cc(COc3nccc(-c4ccc(Cl)cc4)n3)c(=O)[nH]c2cc1OC`, the growth was 54.7%.
Still for that read-out and setting: in the case of `Cc1ccc(S(=O)(=O)N(CCc2ccc(Cl)cc2)S(=O)(=O)c2ccc(C)cc2)cc1` it was 92.4%.
Still for that read-out and setting: for `CC[C@H](Nc1cc(C)nc(N)n1)c1nc2cccc(NCc3ccc(C(=O)NO)cc3)c2c(=O)n1-c1ccccc1` the value was -57.9% (active); for `CN1CCCCC1CCN1c2ccccc2Sc2ccc(Br)cc21` (stereo not drawn), 60%; for `O=C1Nc2ccc(Br)cc2C12CC(c1ccccc1)=NN2` (stereo not drawn), 51.9%.
Consider `O=C(N/N=C/c1ccc(O)cc1O)c1cccnc1`, for which the growth is 21.8%.
Consider `O=C(Nc1ccc(F)cc1)Nc1ccc(CCO)cc1`, for which the growth is 111%.
Consider `C[C@@H]1CC[C@@H]2[C@@H]1[C@H](OC(=O)/C=C/c1ccccc1)[C@]1(C3CCCCC3)C[C@@H](OC(=O)CO)[C@@]2(C)O1`, for which the growth was 76%.
As to `O=C1Nc2ccccc2/C1=C/C(=N/c1nnc(-c2ccccc2)s1)c1ccccc1`, the growth was -86.3% (active).
With `CCCCCCCCOC(=O)CC[C@@H](C)[C@H]1CC[C@H]2[C@@H]3[C@H](OC(=O)CCN)C[C@@H]4C[C@H](OC(=O)CCN)CC[C@]4(C)[C@H]3C[C@H](OC(=O)CCN)[C@]12C`, the growth was 63.2%.
